Drawing on PubChem BioAssay (NCI), this text covers growth for 36 molecules.

Values joined by “and” are separate entries in the source; they are usually repeats but may differ in a detail not shown here. Identical values can stand only once. The panel holds about 83,000 compounds, 20% with a hit somewhere; the sample as a whole holds those more often.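 Cell lines were cultured in 96-well plates, exposed to a single compound concentration, and assessed for percent growth 48 hours later.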 Active and inactive are the calls of the source. The calls were made as follows: active = growth percent below 10; inactive = the rest.

For assay [1], the system named is UACC-62 melanoma. Nature of the assay: NCI-60 one-dose screen, 48 h (100 = growth as untreated, 0 = no growth, -100 = all killed). As to conditions: 10 µM unless noted.
Assay [2] deals with TK-10 renal. The assay is described as above. To be noted: 10 µM unless noted.

On to `C=C1C(=O)OC2CC(C)C3(O)CCC(=O)C3(C)CC12` (configuration not stated), for which the growth in assay [1] is 9.02% [100 µM] (active) and 6.55% [100 µM] (active); in assay [2], 39.8% [100 µM] (inactive) and 21.4% [100 µM] (inactive).

As for `C[C@@H]1CC[C@H]2C(C)(C)[C@H]3C[C@@]12CC[C@@]3(C)O`, the growth is 80.1% [100 µM] (inactive) and 6.26% [100 µM] (active) in assay [1]; 87.1% [100 µM] (inactive) and 15.8% [100 µM] (inactive) in assay [2].

For `O=C1c2cccnc2-c2nccc3ccnc1c23`, the growth in assay [1] is -95.5% [100 µM] (active) and -100% [100 µM] (active); in assay [2], -100% [100 µM] (active).

As to `C=CC(COC(=O)C(C)(C)OC(C)=O)c1ccc(OC(=O)C(C)C)c(OC)c1` (configuration not stated), the growth in assay [1] is -92.2% [100 µM] (active) and -93.9% [100 µM] (active); in assay [2], -92.8% [100 µM] (active) and -93% [100 µM] (active).

As for `COc1ccc2c(c1)N(C(C)=O)CN1C(=O)CCC21` (configuration not stated), the growth in assay [1] is 87.4% [100 µM] (inactive) and 102% [100 µM] (inactive); in assay [2], 93% [100 µM] (inactive) and 101% [100 µM] (inactive).

`COC(=O)C(=O)C(C(=O)C(=O)Nc1ccc(Cl)c(Cl)c1)c1nc2ccc(C(=O)c3ccccc3)cc2[nH]c1=O` (configuration not stated): the growth was 43.9% [100 µM] (inactive) and 6.66% [100 µM] (active) in assay [1]; 89.4% [100 µM] (inactive) and 14.4% [100 µM] (inactive) in assay [2].

As to `CCC1OC2(C)CC(C#N)(C#N)C1(C#N)C(=N)O2` (configuration not stated), the growth is 34.6% [100 µM] (inactive) in assay [1] and 92.1% [100 µM] (inactive) in assay [2].

With `CC(=N\N=C\c1ccccn1)/C(C)=N/N=C/c1ccccn1`, the growth is 86% [100 µM] (inactive) and 54.1% [100 µM] (inactive) in assay [1]; 108% [100 µM] (inactive) and 118% [100 µM] (inactive) in assay [2].

Regarding `O=C(Cc1nc2ccc(C(=O)c3ccccc3)cc2[nH]c1=O)C(=O)Nc1ccccc1[N+](=O)[O-]`, the growth was 30.2% [100 µM] (inactive) and -20.2% [100 µM] (active) in assay [1]; 75.1% [100 µM] (inactive) and 12.6% [100 µM] (inactive) in assay [2].

Turning to `COC(=O)C(=O)C(C(=O)C(=O)Nc1ccccc1C(C)=O)c1nc2ccc(C(=O)c3ccccc3)cc2[nH]c1=O` (configuration not stated), the growth in assay [1] was 48.7% [100 µM] (inactive) and 10.4% [100 µM] (inactive); in assay [2], 114% [100 µM] (inactive) and 17.9% [100 µM] (inactive).

`COC(=O)c1ccc(NC(=O)O/N=C(\Cl)C(C)C)cc1`: the growth in assay [1] was -90.3% [100 µM] (active) and -100% [100 µM] (active); in assay [2] it was -100% [100 µM] (active).

As to `CC(C)(C)c1cc(C2COC(=O)COCCOCC(=O)OCCOCCO2)cc(C(C)(C)C)c1O` (configuration not stated), the growth in assay [1] was 24.1% [100 µM] (inactive) and -65.6% [100 µM] (active); in assay [2], -69.6% [100 µM] (active) and -100% [100 µM] (active).

On to `COc1ccc2cc1Oc1ccc(cc1)C[C@@H]1c3cc(c(OC)cc3CCN1C)Oc1c(OC)c(OC)cc3c1[C@H](C2)N(C)CC3`, for which the growth in assay [1] is 20.3% [100 µM] (inactive) and -83.9% [100 µM] (active); in assay [2], 33.5% [100 µM] (inactive) and -100% [100 µM] (active).

Turning to `Clc1ccc(C2NN=C3c4ccccc4OCC32)cc1` (configuration not stated), the growth in assay [1] is 4.4% [100 µM] (active) and -69.2% [100 µM] (active); in assay [2], 7.98% [100 µM] (active) and 5.96% [100 µM] (active).

Regarding `N/N=C(\C(=O)Nc1ccc([N+](=O)[O-])cc1)C(C1=Nc2cc([N+](=O)[O-])ccc2NC1)[N+](=O)[O-]` (configuration not stated), the growth was 42.3% [100 µM] (inactive) and 14.7% [100 µM] (inactive) in assay [1]; 117% [100 µM] (inactive) and 4.46% [100 µM] (active) in assay [2].

Consider `CCCCCC(O)(CCCCC)CCCCCCCCC1=C(O)c2ccccc2C(=O)C1=O`, for which the growth in assay [1] was -74.8% [100 µM] (active) and -14.4% [100 µM] (active); in assay [2], 0.969% [100 µM] (active) and -7.87% [100 µM] (active).

Take `Cc1ccc(/C=N/Nc2ccccn2)s1`: the growth in assay [1] was 74.5% [100 µM] (inactive) and 87.7% [100 µM] (inactive); in assay [2], 147% [100 µM] (inactive) and 60.9% [100 µM] (inactive).

Turning to `Cc1coc2c1C(OC(=O)C(C)C)C1(C)C(C)CCC(O)C1C2=O` (configuration not stated), the growth in assay [1] is 39% [100 µM] (inactive) and 18.7% [100 µM] (inactive); in assay [2] it was 87.9% [100 µM] (inactive) and 63.5% [100 µM] (inactive).

As for `Cc1ccc(OCC2OC(n3cnc4c(Cl)nc(Cl)nc43)CC2Oc2ccc(C)cc2)cc1` (configuration not stated), the growth in assay [1] is -90.8% [100 µM] (active) and -89.2% [100 µM] (active); in assay [2], 72.8% [100 µM] (inactive) and -96.1% [100 µM] (active).

As for `CSc1nc(Br)nc2ncn(C3CC(Oc4ccc(C)cc4)C(COc4ccc(C)cc4)O3)c12` (configuration not stated), the growth is 84.5% [100 µM] (inactive) and -65.3% [100 µM] (active) in assay [1]; 111% [100 µM] (inactive) and -100% [100 µM] (active) in assay [2].

As to `COc1ccc2cc1Oc1ccc(cc1)CC1c3cc(OC)c(cc3CCN1C)Oc1c(OC)c(OC)cc3c1C(C2)N(C)CC3` (configuration not stated), the growth is -46.8% [75 µM] (active) and -87.8% [75 µM] (active) in assay [1]; -57.1% [75 µM] (active) and -97.5% [75 µM] (active) in assay [2].

Regarding `C=C1CC2(C)CCC(OC(=O)C3(C)OC3C)C(C)(OC(C)=O)C2CC1=C(C)C` (configuration not stated), the growth in assay [1] is 75.8% [100 µM] (inactive) and 12.7% [100 µM] (inactive); in assay [2] it was 89.2% [100 µM] (inactive) and 49.5% [100 µM] (inactive).

As for `CC(=Nc1ccncc1)C(C)=Nc1ccncc1`, the growth in assay [1] was -98.5% [100 µM] (active) and -100% [100 µM] (active); in assay [2], -74.8% [100 µM] (active) and -52.5% [100 µM] (active).

Consider `COC(=O)C(C(=O)C(=O)Nc1c(C)cccc1C(C)(C)C)c1nc2ccc(Cl)cc2[nH]c1=O` (configuration not stated), for which the growth was 68% [100 µM] (inactive) and 84.1% [100 µM] (inactive) in assay [1]; 141% [100 µM] (inactive) and 105% [100 µM] (inactive) in assay [2].

Regarding `NC(N)=Nc1ccc(CC(N)C(=O)O)cc1` (configuration not stated), the growth was 89% [12.5 µM] (inactive) and 94.1% [12.5 µM] (inactive) in assay [1]; 107% [12.5 µM] (inactive) and 111% [12.5 µM] (inactive) in assay [2].

On to `COc1ccc(C)cc1NC(=S)C#N`, for which the growth in assay [1] was 74.4% [100 µM] (inactive) and 31.4% [100 µM] (inactive); in assay [2] it was 112% [100 µM] (inactive) and 36.2% [100 µM] (inactive).

Take `COc1c(O)ccc(C2=Cc3ccc(O)cc3OC2)c1OC`: the growth in assay [1] was -72.2% [100 µM] (active) and -24.7% [100 µM] (active); in assay [2], 1.01% [100 µM] (active) and 9.04% [100 µM] (active).

Consider `CCC(c1ccc(N(C)C)cc1)C1NC(=S)NC1=O` (configuration not stated), for which the growth was 20.7% [100 µM] (inactive) and 17.1% [100 µM] (inactive) in assay [1]; 47.6% [100 µM] (inactive) and 37.5% [100 µM] (inactive) in assay [2].

On to `Cc1ccc(NC2=N/C(=C/c3ccccc3)C(Cl)=N2)cc1`, for which the growth in assay [1] is 27.6% [100 µM] (inactive) and 12% [100 µM] (inactive); in assay [2], 82.6% [100 µM] (inactive) and -17.1% [100 µM] (active).

For the molecule `Cc1ccc(NC(=O)/C(=N\NC(N)=O)c2c(O)c3ccccc3[nH]c2=O)cc1`, the growth in assay [1] is 87% [100 µM] (inactive) and 83% [100 µM] (inactive); in assay [2] it was 123% [100 µM] (inactive) and 118% [100 µM] (inactive).

As for `N#Cc1nc(-c2cccc(-c3nc(C#N)c(N)o3)n2)oc1N`, the growth in assay [1] was 89.4% [100 µM] (inactive) and 63.8% [100 µM] (inactive); in assay [2] it was 96.3% [100 µM] (inactive) and 84.9% [100 µM] (inactive).

With `COC(=O)C1CCC(=O)N1CN(C(C)=O)c1cccc(O)c1` (configuration not stated), the growth was 74.6% [100 µM] (inactive) and 102% [100 µM] (inactive) in assay [1]; 77.3% [100 µM] (inactive) and 106% [100 µM] (inactive) in assay [2].

For the molecule `N#Cc1nc(C(F)(F)F)oc1N`, the growth was 57.6% [100 µM] (inactive) and 93.3% [100 µM] (inactive) in assay [1]; 79% [100 µM] (inactive) and 98.6% [100 µM] (inactive) in assay [2].

Turning to `C=CCn1c2c(c3ccccc3c1=O)C(=O)c1ccccc1-2`, the growth in assay [1] is 66.9% [100 µM] (inactive) and 11.1% [100 µM] (inactive); in assay [2], 47.5% [100 µM] (inactive) and -35.9% [100 µM] (active).

Regarding `C[C@]12CC[C@@H]3c4ccc(OS(N)(=O)=O)cc4CC[C@H]3[C@@H]1CCC2=O`, the growth in assay [1] was 9.29% [100 µM] (active) and 48.3% [100 µM] (inactive); in assay [2], 31.9% [100 µM] (inactive) and 68.9% [100 µM] (inactive).

On to `Clc1ccc(C2C3COc4ccccc4C3=NN2c2ccccc2)cc1` (configuration not stated), for which the growth is 37.4% [100 µM] (inactive) and 0.301% [100 µM] (active) in assay [1]; 77% [100 µM] (inactive) and 31.3% [100 µM] (inactive) in assay [2].
